Only a selection was taken, and hits are over-represented in it overall.
Methyltransferases – Primary Screen for Target Class Profiling of Small Molecule Inhibitors of Methyltransferases; calls only at 40 µM; purified enzyme, MTase-Glo SAH luminescence; hits give low values; 25,000 compounds, 3.9% hits; AID 1745853, 2022; call rule not given here
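Each enzyme was assayed with SAM and its substrate. SAH formation detected by MTase-Glo luminescence; single-point 40 uM screen[…].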
An asterisk follows results filed as active; i = inactive; + = active, no number. % is scaled to controls: 0 for no effect and ±100 for the full control effect.

SMILES	Methyltransferases
COc1ccc(N2C(=O)c3ccc(-c4ccco4)n3CC2(C)C(=O)NCc2ccc(Cl)cc2)cc1OC (stereo unspecified)	i
CCC(C)NC(=O)c1ccc2c(=O)n(CC(C)C)c3nn(Cc4ccc(F)cc4Cl)c(=O)n3c2c1 (stereo unspecified)	i
CCN1CCN(Cc2ccc(NC(=O)c3ccc(C)c(NC(=O)c4cncc(-c5cccs5)c4)c3)cc2C(F)(F)F)CC1	i
Cc1[nH]c(=O)c(C#N)cc1-c1ccc2nccn2c1	+
CN1CCN(Cc2ccc(NC(=O)Nc3ccc(Oc4cc(NC(=O)C5CC5)ncn4)cc3)cc2C(F)(F)F)CC1	+
O=S(=O)(NCCn1c(-c2ccncc2)nc2ccccc21)c1ccc(Cl)cc1	i
C=Cc1ccc(O[C@@H]2O[C@H](CO[C@@H]3O[C@@H](C)[C@H](O)[C@@H](O)[C@H]3O)[C@@H](O)[C@H](O)[C@H]2O)cc1	i
CN1C(=O)c2cc(C(=O)NCc3ccccn3)nn2CC1(C)C(=O)NCc1ccccc1 (stereo unspecified)	i
CCOC(=O)c1cc2n(n1)CC(C)(C(=O)NCCCOC)N(c1ccc(C)c(Cl)c1)C2=O (stereo unspecified)	i
CCc1ccc(C(=O)NC(Cc2c[nH]c3ccccc23)C(=O)OCC(=O)c2ccc(C)cc2)cc1 (stereo unspecified)	i
COc1cc2nc(-c3cc(F)ccc3O)nc(N[C@@H]3CNC[C@H]3C(C)(C)O)c2cc1OC	i
COc1cccc(OC)c1-c1ccc(C[C@H](NC(=O)c2c(Cl)cccc2Cl)C(=O)O)cc1	i
COc1ccc(CN2C(=O)c3ccc(-c4ccco4)n3CC2(C)C(=O)NC2CCC(C)CC2)cc1 (stereo unspecified)	i
CC(=O)Nc1c2n(c3ccccc13)CC(C)(C(=O)NC1CCCCCC1)N(C1CCCCCC1)C2=O (stereo unspecified)	i
COc1ccc2c(c1)c(NC(C)=O)c1n2CC(C)(C(=O)NC2CCCCC2)N(Cc2ccco2)C1=O (stereo unspecified)	i
C=C1C(=O)OC2/C=C(\C)CC/C=C(\C=O)C(OC)C(OC(=O)C(C)CC)C12 (stereo unspecified)	+
COc1cc2ncnc(Nc3ccc(O)cc3)c2cc1OC	i
CCOC(=O)c1cc2n(n1)CC(C)(C(=O)NCc1ccc(Cl)cc1)N(CCc1ccco1)C2=O (stereo unspecified)	i
CCc1ccc(CNC(=O)CNC(=O)C2(C)Cn3c(cc4ccccc43)C(=O)N2CC)cc1 (stereo unspecified)	i
CCCN1C(=O)c2c(C(=O)NCc3ccc(OCC)cc3)ncn2CC1(C)C(=O)NCCC(C)C (stereo unspecified)	i
COc1ccc(CN2C(=O)c3cc4sccc4n3CC2(C)C(=O)NC2CCC(C)CC2)cc1OC (stereo unspecified)	+
C=C1C(O)CC2C(C(=O)O)=COC(O[C@@H]3O[C@H](COC(=O)c4ccc(O)cc4)[C@@H](O)[C@H](O)[C@H]3O)C12 (stereo partly specified)	i
CCCN1C(=O)c2c(C(=O)NCc3cccc(OC)c3)ncn2CC1(C)C(=O)NC1CCCC1 (stereo unspecified)	i
CCOC(=O)c1cc2n(n1)CC(C)(C(=O)NCCC(C)C)N(CCCc1ccccc1)C2=O (stereo unspecified)	i
C=C1C(=O)OC2CC(C)C(CCC(C)=O)=CCC12 (stereo unspecified)	i
SMILES	Methyltransferases
CC1(C(=O)NCc2ccccc2)Cn2c(cc3ccccc32)C(=O)N1CCc1cccs1 (stereo unspecified)	i
CCCCN(CC)CCN1C(=O)c2ccc(-c3ccco3)n2CC1(C)C(=O)NC1CCCCCC1 (stereo unspecified)	i
C[C@@H]1O[C@@H](O[C@H]2[C@H](O[C@H]3[C@H](O[C@H]4CC[C@@]5(C)C(CC[C@]6(C)C5CC=C5[C@@H]7CC(C)(C)C[C@@H](O)[C@]7(C)CC[C@]56C)[C@@]4(C)CO)O[C@H](C(=O)O)[C@@H](O)[C@@H]3O)O[C@H](C(=O)O)[C@H](O)[C@@H]2O)[C@H](O)[C@H](O)[C@H]1O (stereo partly specified)	i
O=C(O)CNC(=O)C(CS)Cc1ccccc1 (stereo unspecified)	+
Cc1cc(F)ccc1NC(=O)Cn1c(=O)oc2cc(S(=O)(=O)N3CCCC3)ccc21	i
CCC(=O)N1CCN(c2ccc(-n3c(=O)ccc4cnc5ccc(-c6cnc7ccccc7c6)cc5c43)cc2C(F)(F)F)CC1	i
CN(C)CCNC(=O)c1cccn2c(=O)c3cc4ccccc4cc3nc12	+
CC(C)Cn1c(=O)c2ccc(C(=O)NC3CCCC3)cc2n2c(=O)n(CC(=O)NC3CCCCC3)nc12	i
COc1cccc(N2CCN(C(=O)c3ccc4c(=O)nc5c(-c6cccc(F)c6)n[nH]n5c4c3)CC2)c1	i
O=C1c2ccccc2C(=O)c2c(NCCc3ccc(O)cc3)ccc(NCCc3ccc(O)cc3)c21	+
CCCn1c(=O)c2cc(Cl)ccc2n2c(SCc3cccc(F)c3)nnc12	i
CCCn1c(=O)c2ccc(C(=O)NC(C)C)cc2n2c(=O)n(CC(=O)Nc3ccc(C)cc3C)nc12	i
OC[C@H]1O[C@@H](O[C@H]2[C@H](O)[C@@H](CO)O[C@@H](OCc3ccccc3)[C@@H]2O[C@@H]2OC[C@](O)(CO)[C@H]2O)[C@H](O)[C@@H](O)[C@@H]1O	i
N#Cc1c(C2CCNCC2)cc(-c2c(O)cccc2OCC2CC2)nc1N	+
O=C(COc1ccc2c(-c3ccccc3)cc(=O)oc2c1)c1ccc(Cl)cc1	i
CCCC1c2ccc(C)n2CCN1C(=O)Nc1cc(Cl)ccc1C (stereo unspecified)	i
COc1ccc(-c2cc3n(n2)CC(C)(C(=O)NCc2ccccc2OC)N(c2cc(Cl)ccc2C)C3=O)cc1 (stereo unspecified)	i
Cc1ccc(Cn2c(=O)c3ccccc3n3c(SCC(=O)Nc4cccc(F)c4)nnc23)cc1	i
CCc1ccc(CNC(=O)c2ncn3c2C(=O)N(C2CC2)C(C)(C(=O)NCc2ccc(OC)cc2)C3)cc1 (stereo unspecified)	i
O=C(O)CCc1cc2ccoc2cc1O[C@@H]1O[C@H](CO)[C@@H](O)[C@H](O)[C@H]1O	i
CSc1ccc(CNC(=O)c2cc3n(n2)CC(C)(C(=O)NCCC(C)C)N(C)C3=O)cc1 (stereo unspecified)	i
C=C(C(=O)O)C1CC2=C(C)C(=O)CC2C(C)CC1O (stereo unspecified)	i
Cc1c(Cl)cccc1N1C(=O)c2cc3ccccc3n2CC1(C)C(=O)NCCC(C)C (stereo unspecified)	i
COC(=O)C(C)(N)Cc1ccc(O)cc1 (stereo unspecified)	i
CC1(C(=O)NC2CCCCCCC2)Cn2c(cc3sccc32)C(=O)N1Cc1ccc(Cl)cc1 (stereo unspecified)	i
SMILES	Methyltransferases
COc1ccccc1NC(=O)c1sc(=S)n2c1[nH]c(=O)c1ccc(Cl)cc12	i
CC(C)c1ccc(N2C(=O)c3cc(-c4ccco4)nn3CC2(C)C(=O)NC2CCCCCC2)cc1 (stereo unspecified)	i
Cc1cccc(CNC(=O)C2(C)Cn3cnc(C(=O)NCc4ccc(OC(C)C)cc4)c3C(=O)N2C2CC2)c1 (stereo unspecified)	i
CCN1CCN(Cc2cc3ccc(C)cc3nc2-c2ccc(OC)c(OC)c2)CC1	i
Cc1ccc2c(cnn2C(=O)CCC(=O)N2CCN(C)CC2)c1	i
CC(CCC1C(C(=O)O)=CC(=O)CC1(C)C)O[C@@H]1O[C@H](CO)[C@@H](O)[C@H](O)[C@H]1O (stereo partly specified)	+
COc1cc2c(cc1O)CC[C@H]1[C@@H]2CC[C@]2(C)[C@H](O)CC[C@@H]12	+

Screening data from PubChem.
